Lamin A splicing: LMNA splicing modulation; actives 0.01% (n = 200,000); HeLa LMNA splicing GFP/RFP minigene ratio, 48 h; Potency, µM (doses to about 46.1 µM), for the others: at the top dose ratio change, negative = inhibition, hits mostly inhibitors; active = well fitted inhibition curve with a large enough effect in the signal ratio, with a control signal flat, not every such curve was filed as active; inconclusive = small, poorly fitted or top-dose-only effect, or effect the other way, or a change in a side signal; the % refers to the signal ratio; note: % is set by controls: 0 for no effect and ±100 for the full control effect
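Read-out is the ratio of GFP to DsRed2 object intensity, acquired by 488 nm laser-scanning cytometry on HeLa lamin A-EGFP minigene reporter cells. Compound incubation 48 hrs at 37 °C in Opti-MEM with 2% FBS; DMSO 0.5% final.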
JMJD2E inh: blocks human JMJD2E demethylase activity. JMJD2E catalytic domain, FDH-coupled NADH fluorescence (FDH is formaldehyde dehydrogenase). B2RXH2. Potency, µM (titrated, usually from 57.1 µM), for inactives: at the top dose activity change, negative = inhibition, hits mostly inhibitors. actives 1.6% (n = 230,000). AID 2147;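 note: 0% = wells with enzyme and -100% = buffer wells without enzyme; nearly all actives have a fitted effect of over 50% in size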
HTT ATP protect: cytoprotection in Huntington HTT-Q103 PC12 cell model; PC12 HTT-Q103 induced, cytoprotection, ATP luminescence, 40 h; Potency, µM (highest dose often 56.4 µM), for the others: cytoprotection (ATP increase), actives largely listed as activators; actives 0.14% (n = 230,000); active = well fitted curve in the direction sought with a large enough effect; inconclusive = small, poorly fitted or top-dose-only effect, or another doubt; inactive = no such curve, though single readings can be large; an effect the other way counts as inactive or inconclusive; note: % of control where 0% means no effect; nearly all actives have a fitted effect of over 45% in size
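Quantitative HTS on tebufenozide-induced (100 nM) PC12 cells expressing HTTQ103 exon 1–GFP; compounds tested as a concentration series; survival measured via cellular ATP.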
HTT aggregate: inhibitors of mutant huntingtin aggregate formation in PC12 cells. PC12 HttQ103-GFP aggregates, Acumen cytometry, 40 h. Potency, µM (doses to about 46.1 µM), without a hit: at the highest dose activity change, negative = inhibition, hits mostly inhibitors. actives 1.1% (n = 220,000). AID 1688; active = well fitted curve in the direction sought with a large enough effect; inconclusive = small, poorly fitted or top-dose-only effect, or another doubt; inactive = no such curve, though single readings can be large; an effect the other way counts as inactive or inconclusive; note: % is set by controls: 0 for no effect and ±100 for the full control effect; nearly all actives have a fitted effect of over 60% in size
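Ecdysone-promoter PC12 model expressing HTT exon 1 Q103 fused to GFP, induced by tebufenozide at 100 nM final. Compounds titrated; aggregates sized 1–25 µm scored on a 488 nm laser cytometer.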
HPGD inh: HPGD (human) dehydrogenase inhibition. purified HPGD, NADH fluorescence kinetic, PGE2 substrate. Potency, µM, for the others: at the top dose activity change, negative = inhibition, actives largely listed as inhibitors. actives 4.3% (n = 150,000); note: % is set by controls: 0 for no effect and ±100 for the full control effect
Target sequence (P15428 whole entry, looked up): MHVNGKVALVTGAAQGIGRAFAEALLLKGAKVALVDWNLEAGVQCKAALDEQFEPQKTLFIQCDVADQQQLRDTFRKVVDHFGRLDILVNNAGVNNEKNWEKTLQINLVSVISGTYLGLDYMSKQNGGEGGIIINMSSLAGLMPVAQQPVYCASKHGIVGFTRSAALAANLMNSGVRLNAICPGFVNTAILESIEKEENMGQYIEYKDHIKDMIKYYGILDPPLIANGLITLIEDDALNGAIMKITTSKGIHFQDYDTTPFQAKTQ
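NADH formation kinetics: reaction with 30 uM PGE2 and 1 mM NAD+ (final), 20 nM enzyme, Tris-HCl pH 8 with Tween 20, after 15 min compound preincubation at room temperature. Fluorescence change, last versus first of five reads.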
ALDH1A1 block: blocks purified human ALDH1A1 activity; actives 7.3% (n = 220,000); Potency, µM (titrated, usually from 75.3 µM), inactives show at the top dose activity, negative = inhibition, actives largely listed as inhibitors; Purified ALDH1A1, NADH fluorescence, propionaldehyde substrate; P00352; AID 1030;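 note: plate controls were no enzyme wells and a reference inhibitor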
Target sequence (P00352 whole entry, looked up): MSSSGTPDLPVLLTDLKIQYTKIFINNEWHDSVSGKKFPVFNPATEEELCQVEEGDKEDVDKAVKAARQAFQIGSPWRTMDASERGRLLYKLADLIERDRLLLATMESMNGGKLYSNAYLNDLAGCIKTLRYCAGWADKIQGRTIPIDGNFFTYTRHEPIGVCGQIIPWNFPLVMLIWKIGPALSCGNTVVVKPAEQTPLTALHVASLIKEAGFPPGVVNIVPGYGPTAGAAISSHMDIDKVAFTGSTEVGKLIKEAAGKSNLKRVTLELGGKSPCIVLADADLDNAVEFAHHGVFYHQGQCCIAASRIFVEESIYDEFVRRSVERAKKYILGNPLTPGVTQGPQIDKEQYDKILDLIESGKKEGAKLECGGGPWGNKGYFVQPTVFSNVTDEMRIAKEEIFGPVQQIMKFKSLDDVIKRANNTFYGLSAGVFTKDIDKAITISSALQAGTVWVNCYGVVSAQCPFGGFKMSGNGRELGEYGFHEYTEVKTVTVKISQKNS
Numbers without * were called inactive; ? = inconclusive; . = no result given; ! = not active in a repeat; [ ] = another dose, or the depositor's remark. Compounds with a hit are over-represented: about 9.2% of the library has one in this group of screens. Unless noted, calls come from the whole dose curve; as a rule, active = well fitted inhibition curve with a large enough effect (not every such curve was filed as active); inconclusive = small, poorly fitted or top-dose-only effect, or another doubt; inactive = no such curve, though single readings can be large or run the other way. Potency is the fitted concentration of half-maximal effect.

SMILES	Lamin A splicing	JMJD2E inh	HTT ATP protect	HTT aggregate	HPGD inh	ALDH1A1 block
CC1=C2[C@@H]([C@H](C)CC[C@H]2/C=C(\C)C(=O)O)[C@H](O)C1	.	.	0%	.	-10%	?
CCc1ccc(NC(=O)CSc2c(C)cnc3c2c(=O)n(C)c(=O)n3C)cc1	-2%[46 µM]	.	.	.	.	.
CCOC(=O)c1c(NC(=O)/C=C/C(=O)O)sc(C)c1-c1ccc(C)c(C)c1	.	-1%	-126%	-24%	.	?
CCc1ccc(NC(=O)C(=O)NCC2CCCO2)cc1 (centres undefined)	22%[46 µM]	5%	-14%[10 µM]	1%	.	3%
COc1cc(C(=O)NCCC(=O)NC(C)C)cc(OC)c1OC	24%[46 µM]	2%	-8%[10 µM]	-4%	.	-4%
CCCc1nc2sc3c(c2c(=O)n1NC(=O)CCC(=O)OC)CCCC3	.	-5%	17%[10 µM]	18%[9.22 µM]	.	.
Cc1ccc(S(=O)(=O)/N=S(\C)CC2CC2(Cl)Cl)cc1 (centres undefined)	3%	-4%	-7%	6%	-12%	10µM*
O=C(/C=C/c1cccs1)Nc1ccncc1	-8%	-5%	-4%[10 µM]	-11%	-9%	2%
CC(C)c1nnc(NC(=O)C2CCN(c3cnccn3)CC2)s1	-21%	?	-11%[1.9 µM]	-26%	-5%	32µM*
O=C(NCCCNc1ccc(C(F)(F)F)cc1[N+](=O)[O-])c1cc(F)c(F)cc1Cl	4%	-12%	-50%	?	-19%	-3%
C=C[C@]1(C)CC(=O)[C@@]2(O)[C@@]3(C)C(O)CCC(C)(C)C3C(O)C(OC(C)=O)[C@@]2(C)O1 (some centres undefined)	.	-2%	-36%	.	-3%	0%
COc1ccc(NC(=O)CSc2nncn2C)cc1OC	-8%	4%	20%[1.9 µM]	-10%	-8%	10%
Cc1ccc(S(=O)(=O)Cc2ccc(C(=O)O)o2)cc1	-3%	-14%	-4%	24%	-23%	8.9µM*
COc1ccc(-n2c(=O)cnc3cnc(N4CCNCC4)nc32)cc1	.	.	13%	.	-24%	?
CC(=O)NCC1(O)CCCC(C)C1 (centres undefined)	.	5%	8%[10 µM]	-6%[9.22 µM]	.	.
O=C(CCCc1ccccc1)NCc1cn2ccsc2n1	-9%	6%	5%	?	-16%	3%
CC1CCCN(C(=O)C(C)Nc2cc(Cl)ccc2N2CCOCC2)C1 (centres undefined)	.	-25%	-63%	-9%	.	10µM*
Cc1ccc(C(=O)CSc2nnc(C(C)C)n2C)cc1C	.	4%	1%[10 µM]	30%[9.22 µM]	.	10%
CCN(CC)c1ccc(/C=C2/C(=O)c3ccc(C(=O)O)cc3C2=O)cc1	-11%	-3%	11%[10 µM]	1%	11µM*	8.9µM*
CCc1cc(-c2n[nH]c(C)c2-c2ccc3c(c2)OCCO3)c(O)cc1O	.	.	-83%	.	-14%	-15%
Cc1cc(-c2ccccc2)c(C#N)c(SCC(N)=O)n1	10%	3%	-13%[10 µM]	-22%	-13%	13µM*
COc1ccc2cc(CN(CCc3ccccc3)Cc3nnnn3CC3CCCO3)c(=O)[nH]c2c1 (centres undefined)	9%	?	4%[10 µM]	-13%	-17%	0.28µM*
Cn1ccs/c1=N\C(=O)Nc1cccc(Cl)c1	.	10%	1%[10 µM]	2%[9.22 µM]	.	7%
COc1ccc(C(=O)/C=C2\NCC3c4ccccc4CCN3C2=O)cc1 (centres undefined)	8%	?	-22%	7%	28µM*	7.9µM*
O=C1CC(SCCO)C(=O)N1c1ccc(Oc2ccccc2)cc1 (centres undefined)	-7%	-3%	-13%[10 µM]	8%	-15%	14µM*
SMILES	Lamin A splicing	JMJD2E inh	HTT ATP protect	HTT aggregate	HPGD inh	ALDH1A1 block
CCOC(=O)C(NC(=O)CCl)(Nc1sc(C)c(CC)c1C#N)C(F)(F)F (centres undefined)	?	-17%	-12%[10 µM]	?	-8%	-1%
COc1ccc2sc3ccccc3c(=O)c2c1OC	-1%	4%	-23%	-13%	6.3µM*	-4%
Cc1cc(C(=O)N/N=C/c2cc(Br)cc(Br)c2OC(=O)c2ccccc2)n[nH]1	?	-1%	0%[10 µM]	4.5µM*	-12%	-1%
Cc1ccc(C(=O)Nc2cccc(S(=O)(=O)N3CCOCC3)c2)cc1[N+](=O)[O-]	.	1%	-5%[10 µM]	1%[9.22 µM]	.	?
c1ccc(CCN2CCN(c3ncnc4c3cnn4-c3ccccc3)CC2)cc1	?	6%	-14%	-19%	-8%	28µM*
Cc1ccc(C(=O)Cn2c(C(=O)/C=C/c3ccccc3)nc3ccccc32)cc1	?	18%	-57%	11µM*	-22%	?
Cc1c(NN=C(C#N)C#N)c(=O)n(-c2ccccc2)n1C	-16%[46 µM]	-15%	-16%	-17%	.	3.5µM*
CCOC(=O)C1(Cc2ccccc2Cl)CCN(S(C)(=O)=O)CC1	1%[46 µM]	-7%	23%[10 µM]	9%[9.22 µM]	.	10µM*
O=C(CCN1CCC(c2ccccc2)C1)c1cccs1 (centres undefined)	?	0%	10%	32%	-28%	0.13µM*
COc1ccc(C(=O)CSc2nnc(NC(=O)C3CC(=O)N(c4ccccc4C)C3)s2)cc1 (centres undefined)	-12%	-12%	2%[10 µM]	13%	-12%	11µM*
Cc1ccc([N+](=O)[O-])cc1-c1ccc(/C=C(\C#N)c2[nH]nc(N)c2C#N)o1	?	6%	.	-11%	2.2µM*	-7%
Cc1c(Cl)cccc1NS(=O)(=O)c1ccc2c(c1)C1C=CCC1C(c1ccc(C(=O)O)cc1)N2 (centres undefined)	.	-27%	8%[10 µM]	-11%[9.22 µM]	.	13µM*
COC(=O)C(C)Sc1nnc2cc(C)c3cc(C)cc(C)c3n12 (centres undefined)	5%[46 µM]	.	.	.	.	.
O=c1[nH]c2ccc(Cl)cc2c(O)c1-c1ccccc1	-1%	?	22%	-13%	-9%	6%
N#C/C(=C(/O)CN1CCOCC1)c1nc(-c2ccccc2)cs1	2%	-2%	-21%[0.074 µM]	-3%	-11%	1%
CCOC(=O)c1cc(-c2ccc(F)cc2)n(CCC(=O)NC2CCCCC2)c1C	-13%[46 µM]	.	.	.	.	.
O=C(Nc1cc(Cl)cc(Cl)c1)C(NCC1CCCO1)c1ccccc1 (centres undefined)	-14%	-5%	-14%[10 µM]	17%	.	4.5µM*
Cn1c(SCC(=O)N2c3ccccc3CCc3ccccc32)nnc1-c1cc2ccccc2cc1O	-8%	7%	0%[10 µM]	14%	-3%	?
O=C(Nc1ccon1)c1cc2c(s1)CCCC2	-20%	2%	-9%[10 µM]	-12%	28µM*	-11%
Cn1cnnc1SCC(=O)c1cc2ccccc2oc1=O	?	?	-8%[10 µM]	16%	?	10µM*
Cc1cc(Nc2ccccc2)nc(NCc2ccccc2)n1	?	?	7%[10 µM]	6.3µM*	-31%	4%

High-throughput results as filed in PubChem BioAssay.
